An excerpt weighted towards active compounds, which were near 19% of everything screened.
IL1B secr inh: inflammasome signaling inhibition, IL-1 beta readout. THP-1 LPS/ATP IL-1B secretion, AlphaLISA, 16 h; active compounds read low. activity change, % at 57.5 µM. hit rate 4.7% among 360,000; in the data active = activity change below about -50%; inconclusive = mostly about -30% to -49%
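Secreted IL-1B measured by AlphaLISA bead assay after 16 h compound exposure of THP-1 cells; compounds (final up to 57.5 uM) added 1 h before LPS (250 ng/mL) and ATP (1.25 mM) stimulation; lower signal means less secretion.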
TDP1 cell noCPT: qHTS for Inhibitors of human tyrosyl-DNA phosphodiesterase 1 (TDP1): qHTS in cells in absence of CPT. Potency, µM (series often up to 46.2 µM), most hits filed as inhibitors. DT40 Tdp1-/- hTDP1 cells, no CPT, ATP luminescence, 48 h. AID 686978, 2013. hit rate 15% among 420,000; note: nearly all actives have a fitted effect of over 55% in size
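Growth kinetics read by CellTiter-Glo luminescence after ≥48 hr at 37 °C. Cells: DT40 Tdp1-/- stably carrying human TDP1, 400 per well, compound exposure in the absence of CPT (DMSO vehicle).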
TDP1 cell CPT: DT40-hTDP1 cell growth loss with CPT. chicken DT40 Tdp1-/-;hTDP1 cells + 20 nM CPT, ATP luminescence, 48 h. Potency, µM (series often up to 46.2 µM), usual class: inhibitors. hit rate 12% among 420,000. AID 686979; note: nearly all actives have a fitted effect of over 55% in size
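Chicken DT40 Tdp1-/- cells stably complemented with human TDP1 were seeded at 400 cells/well in medium containing 20 nM camptothecin, exposed to pin-transferred compounds, and grown at 37 °C for at least 48 hr. Viability was read as ATP luminescence.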
HT1080 IDH1KD tx: toxicity to HT-1080 IDH1 knockdown cells (counter line); HT-1080 IDH1 knockdown viability, ATP luminescence, 48 h; hit rate 2% among 360,000; AID 686971; Potency, µM (series often up to 46.1 µM), most hits filed as cytotoxic
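Knockdown cells (IDH1KD HT-1080) received compounds 2 h after plating at 750 cells/well and were kept 48 h at 37 °C in 5% FBS RPMI. A CellTiter-Glo luminescence read gave % activity for curve fitting.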
HT1080-NT tox: kills 2HG-producing HT-1080-NT fibrosarcoma cells | AID 686970 | Potency, µM (doses to about 46.1 µM), actives largely listed as cytotoxic | hit rate 1.6% among 360,000 | HT-1080-NT fibrosarcoma viability, CellTiter-Glo ATP luminescence, 48 h;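 note: NT is the 2HG producing partner of a matched IDH1 knockdown line; nearly all actives have a fitted effect of over 55% in size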
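Compounds were tested in concentration-response format on HT-1080-NT cells for 48 hours at 37 degrees C. Cell viability came from CellTiter-Glo luminescence; curves were classified by r2, response magnitude and activity.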
Numbers stand for hits; . = inactive; ? = inconclusive; / = not tested or not shown. Unless noted, calls come from the whole dose curve; as a rule, active = well fitted curve in the direction sought with a large enough effect; inconclusive = small, poorly fitted or top-dose-only effect, or another doubt; inactive = no such curve, though single readings can be large; an effect the other way counts as inactive or inconclusive.

SMILES	IL1B secr inh	TDP1 cell noCPT	TDP1 cell CPT	HT1080 IDH1KD tx	HT1080-NT tox
CCc1ccc(CNC(=O)Cn2nc(-c3ccccc3)ccc2=O)cc1	-87	.	.	.	.
COc1ccccc1N1CCN(C(=O)c2cc(-c3ccc(F)cc3)[nH]c2C)CC1	.	?	?	?	?
COc1ccc(CN2CCCC(Cn3cc(C(=O)N4CCCC4)nn3)C2)c(O)c1 (stereo not given)	/	.	.	/	/
CC1(C)CC2CC(C)(CN2C(=O)Cc2ccccc2)C1 (stereo not given)	.	?	.	.	.
CCc1ccc(/C=N/NC(=O)c2cc(C3CC3)nc3ccccc23)s1	.	2.31µM	4.61µM	1.84µM	?
CCO[C@@H]1OC(C(=O)NCc2ccccc2)=C[C@H](C(C)(C)C)[C@H]1CCCO	.	?	?	.	.
CN(C)c1ccc(C(=C2C=CC(=[N+](C)C)C=C2)c2ccc(N(C)C)cc2)cc1	/	0.517µM	0.231µM	/	/
Cc1ccc(C(=O)N/C(=C\c2ccc(-c3ccccc3[N+](=O)[O-])o2)C(=O)NCCCN2CCOCC2)cc1	.	?	20.6µM	?	?
COc1cc2oc(=O)cc(-c3cccc(-c4ccc(C(F)(F)F)cc4)c3)c2c(OC)c1OC	.	14.6µM	23.1µM	.	.
Fc1cccc(Cl)c1/C=N/n1c(-c2cccnc2)n[nH]c1=S	.	.	?	.	.
COc1ccc(CNC(=O)C2CC(C)=CCC2C(=O)O)cc1 (stereo not given)	.	.	?	.	.
COc1cc(CN2CCCC(C(=O)Nc3cccc(-n4cccn4)c3)C2)ccc1F (stereo not given)	-66	26µM	?	?	?
CCNc1nc(C#N)nc(NCC)n1	/	.	.	/	/
Cc1nc2ccc(NS(=O)(=O)c3cccc([N+](=O)[O-])c3)cc2s1	.	15µM	18µM	.	.
CO[C@@H]1CN(C)C(=O)c2cc(NC(=O)NC3CCCCC3)ccc2OC[C@@H](C)N(CCc2ccccc2)C[C@H]1C	.	16µM	23µM	.	.
Cc1onc(-c2ccccc2)c1C(=O)N/N=C(\N)COc1ccc(Cl)cc1	.	?	16µM	?	?
c1ccc2c(C[C@@H]3CNCCN3CC3CCCCC3)cccc2c1	-58	16µM	15µM	.	.
Cc1cc(C)cc(OCCCn2c(-c3ccc(Cl)cc3)nc3ccccc3c2=O)c1	/	.	.	/	/
CCN(CC)S(=O)(=O)c1ccc2c(c1)N(CC(=O)N1CCN(c3cccc(Cl)c3)CC1)C(=O)CO2	/	?	16µM	/	/
CCOC(=O)C1CCN(C(=O)c2ccc(NS(=O)(=O)c3ccc(F)cc3C)cc2)CC1	-97.1	?	.	.	.
COc1cc(/C=N/NC(=O)c2cc3ccccc3[nH]2)ccc1O	.	.	.	.	.
O=c1c(-c2cc(F)cc(F)c2)nc2cnc(N3CCNCC3)nc2n1Cc1cccs1	/	21µM	?	/	/
CSCCC(NS(=O)(=O)c1ccc2c(c1)oc(=O)n2C)C(=O)N1CCN(c2cc(Cl)ccc2C)CC1 (stereo not given)	/	15µM	?	/	/
CCOC(=O)[C@]12CCCC=C1N(Cc1cccc3ccccc13)C(=O)[C@H](CC(=O)N1CCSCC1)C2	.	?	?	.	?
Cc1ccc(NC(=O)c2ccc(OCc3c(C)noc3C)cc2)cc1C	-88.0	?	?	.	?
SMILES	IL1B secr inh	TDP1 cell noCPT	TDP1 cell CPT	HT1080 IDH1KD tx	HT1080-NT tox
CCOC(=O)C(CC)n1nnc2sc(-c3ccccc3)cc2c1=O (stereo not given)	/	14.6µM	25.9µM	/	/
CCCCn1cc(S(=O)(=O)c2ccccc2)c(=O)c2cc(C)ccc21	.	.	.	.	.
O=C(CSCCO)Nc1cccc(C(F)(F)F)c1	.	.	.	.	.
CCc1ccccc1Nc1nn2c(=O)c3ccc(C(=O)NC(C)c4ccccc4)cc3nc2s1 (stereo not given)	/	15µM	15µM	/	/
CCOC(=O)CSc1nc2c(sc3ccccc32)c(=O)n1CCc1ccccc1	/	?	.	/	/
CCC(=O)Nc1c(C)nn(-c2ccc(C)c(C)c2)c1C	.	.	.	.	.
O=C(/C=C/c1ccccc1Cl)Nc1ccncc1	.	?	?	.	.
O=c1c2ccccc2sc2nc(CCl)nn12	.	?	?	4.61µM	6.51µM
COc1ccc(OC)c(S(=O)(=O)N2CCN(c3ncccn3)CC2)c1	.	14.6µM	?	.	?
Cc1ccc(C)n1-c1nnc(N2CCCC(C(=O)NCc3ccc(F)cc3)C2)s1 (stereo not given)	/	8.2µM	18µM	/	/
CSCCC(NC(=O)c1ccc(Cl)cc1Cl)C(=O)NNC(=O)c1ccncc1 (stereo not given)	.	.	.	.	.
COc1ccc(OC)c(NC(=O)Cc2nn(C)c(=O)c3ccccc23)c1	.	16µM	16µM	.	.
COc1ccccc1NC(=O)CN1CCN(c2ccccc2OC)CC1	.	?	.	.	.
C/C(=N\NC(=O)c1cc(O)cc(O)c1)c1ccc(NC(=O)Cc2ccccc2)cc1	.	.	.	?	.
O=C(NC(=S)Nc1ccccc1O)c1cncc(Br)c1	.	23µM	?	?	?
Cc1ccc(-c2cn3c(n2)sc2cc(C(=O)NC4CCCCCC4)ccc23)c(C)c1	/	.	?	/	/
COCCSc1ccccc1C(=O)NCc1cccnc1	-76	.	.	.	.
Nc1ccc2nc(-c3cccc(-c4nc5ccc(N)cc5[nH]4)c3)[nH]c2c1	.	?	.	.	.
CCCCC[C@@H]1[C@H]2[C@H]3C(=O)N(c4ccccc4)C(=O)[C@H]3CC(=O)[C@H]2[C@H](c2ccccc2)N1S(=O)(=O)c1ccc(C)cc1	.	.	.	.	.
Cc1ccc(S(=O)(=O)c2nc(S(=O)(=O)c3ccccc3)sc2NCCCOC(C)C)cc1	/	11.6µM	?	/	/
Cc1nc2c(C#N)c(C)[nH]n2c(=O)c1Cc1ccccc1	.	.	.	.	.
Nc1ncccc1OCc1cccc(C(F)(F)F)c1	-50.8	6.51µM	.	.	.
COc1ccc([C@@H]2CC=C(C(=O)O)[C@H](c3ccc(C(C)(C)C)cc3)N2S(=O)(=O)c2ccc(C)cc2)cc1OC	.	14.6µM	?	.	.
COc1ccc(-c2nn(C)c3sc(C(=O)N4CCN(c5cccc(Cl)c5)CC4)cc23)cc1OC	/	.	15µM	/	/
Cc1ccc(S(=O)(=O)N(CCc2ccccc2)CC(=O)Nc2cc(C)ccc2C)cc1	/	16µM	?	/	/
Clc1ccc(-n2cccc2CN2CCc3nnc(Cc4ccccc4)n3CC2)nc1	/	.	.	/	/
CCOc1ccccc1NC(=O)c1cccc2c1C(=O)N(C1CCCCC1)C2	?	13µM	?	.	.

From PubChem
